The other results are listed elsewhere or left out.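 Rule for the calls: active = mean activation above a set limit carried over from the earlier primary screen; inactive = the rest.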
Target: Caspase-7 (Homo sapiens) (UniProt P55210)
Assay: activation of procaspase-7 enzyme – biochemical, absorbance, human, dual procaspase-3/-7 activator project, confirmation (AID 493115);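 note: 0% = DMSO only and 100% = DMSO with added 5 µM PC-7 enzyme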
Settings: recombinant procaspase-7, Ac-DEVD-pNA absorbance 405 nm; at 8.5 µM; stronger effect = higher value; D23A/D198A/D206A mutant that cannot self-cleave

Chain of Caspase-7 (Homo sapiens) (P55210 whole entry D23A/D198A/D206A): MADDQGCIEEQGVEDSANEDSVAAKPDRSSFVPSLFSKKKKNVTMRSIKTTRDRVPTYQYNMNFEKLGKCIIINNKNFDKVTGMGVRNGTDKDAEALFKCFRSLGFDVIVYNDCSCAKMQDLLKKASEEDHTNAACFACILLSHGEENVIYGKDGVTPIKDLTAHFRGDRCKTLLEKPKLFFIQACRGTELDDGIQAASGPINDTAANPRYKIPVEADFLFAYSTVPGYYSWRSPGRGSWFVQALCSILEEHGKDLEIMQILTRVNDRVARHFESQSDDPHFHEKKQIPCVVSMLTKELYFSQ

activation, inactive:
Fc1ccc(N2N=C(c3cccs3)CC2c2ccco2)c(F)c1 (stereo not given) -34.9%, CNS(=O)(=O)c1cccc(C(=O)NC2CCCc3ccccc32)c1 (stereo not given) 0.28%, CCCCOC(=O)Cn1c(=O)n(CC(=O)OCCCC)c2cc(C)ccc21 0.05%, O=C1OCCN1C(=O)[C@H]1[C@H](c2ccc(F)cc2)C(c2ccccc2)=NN1c1ccc(Br)cc1 -35.1%, CCOC(=O)C1(CCOC)CCN(Cc2cc3ccccc3s2)CC1 2.06%, COc1ccc(Nc2ncnc3sc(-c4ccccc4)cc23)c(OC)c1 -12.6%, CC(=O)Oc1ccc2c(C)c(CC(C)O)c(=O)oc2c1 (stereo not given) -34%, Nc1cccc2c1C(=O)N(Cc1nnc(-c3ccccc3Br)o1)C2=O -35.8%, COc1ccc2sc(-c3ccc(S(C)(=O)=O)cc3)c(C#Cc3cncn3C)c2c1 -34.2%, COc1ccc(-c2onc3ccc(C(C)=O)cc23)cc1 -35.4%, COc1ccc(Nc2ncc(C(=O)N3CCN(c4ccccc4OC)CC3)c3ccccc23)cc1 2.22%, CCN(CC)c1ccc2oc(=O)c(C)nc2c1 -21%, COc1ccccc1N=Cc1c(O)c2ccccc2oc1=O -13.5%, COc1ccc(/C=N/Nc2nc3ccccc3c(=O)[nH]2)cc1 0.2%, CC1(C)Cc2c(C#N)c(SCc3nc4ccccc4[nH]3)nc(N3CCOCC3)c2CO1 -34.3%

— PubChem BioAssay AID493115 (The Scripps Research Institute Molecular Screening Center, 2011)
